Experimental findings from PubChem BioAssay (NCI) are described below.

Several values for one entry are separate records, joined by “and”; a condition that tells them apart may be missing. Identical values can stand only once. Compounds without any hit were thinned out: in the full panel of roughly 79,000, 15% have a hit. A number with no mark means an inactive call. Activity calls are given as the source filed them. No stated cut-off is given here; in the data, active means growth inhibition above about 70%; inactive means the rest.

A short description of assay [1]: NCI Yeast Anticancer Drug Screen. Data for the rad50 strain (AID 155).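 Further: 0% = growth of vehicle-only cultures of the same strain.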 The following applies: S. cerevisiae rad50 strain growth inhibition, hits give high values; at 50.0 µM unless noted. The method, boiled down: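 Vehicle-treated cultures provide the reference for the growth inhibition reported for compound-exposed, repair-deficient yeast.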
Assay [2] in a line: NCI Yeast Anticancer Drug Screen. Data for the sgs1 mgt1 strain (AID 161).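 Further: 0% = growth of cultures given vehicle only.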 The following applies: S. cerevisiae sgs1 mgt1 strain, hits give high values. The method in brief:
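Percent growth inhibition was derived by comparing compound-exposed mutant yeast with vehicle-exposed cultures. The strain carries alterations in DNA damage repair.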

Assay [3] can be described thus: NCI Yeast Anticancer Drug Screen. Data for the cln2 rad14 strain (AID 165).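 Further: 0% = growth equal to vehicle treated cultures.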 The settings on record: S. cerevisiae cln2 rad14 strain, hits give high values. The method, boiled down: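 Strain: cln2 rad14 yeast, altered in cell cycle control and DNA damage repair. Read-out: growth inhibition vs vehicle.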
The nature of assay [4]: NCI Yeast Anticancer Drug Screen. Data for the bub3 strain (AID 167). The settings on record: S. cerevisiae bub3 mutant strain, hits give high values. The method, boiled down: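 Mutant yeast screening strain plus compound; vehicle-treated cultures serve as the 0% inhibition reference.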
A short description of assay [5]: NCI Yeast Anticancer Drug Screen. Data for the mlh1 rad18 strain (AID 175). The following applies: S. cerevisiae mlh1 rad18 strain growth inhibition, hits give high values. The method, boiled down:
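A repair-deficient yeast strain is exposed to test compound, and growth is scored relative to vehicle-treated controls.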

Assay [6] in a line: NCI Yeast Anticancer Drug Screen. Data for the mec2-1 strain (AID 157). The following applies: S. cerevisiae mec2-1 strain, hits give high values. The method, boiled down:
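Compounds were applied to mec2-1 yeast cells. Their growth was then compared with that of vehicle-treated cultures to give growth inhibition.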

[7] abbreviates: at 5.0 µM (retest, dose inferred, filed as 0.5).
[8] abbreviates: at 50.0 µM (retest, dose inferred, filed as 5.0).

On to `CSc1ccc(NC(=O)c2ccc(Cl)cc2)cc1`, for which the growth inhibition in assay [1] was -13.7%; in assay [2] (at 50.0 µM unless noted) it was -6.45%; in assay [3] (at 50.0 µM unless noted), -22.7%; in assay [4] (at 50.0 µM unless noted), 5.25%; in assay [5] (at 50.0 µM unless noted) it was -3.35%.
For the compound `Cc1ccc(Nc2nc(-c3ccc(-c4ccc([N+](=O)[O-])cc4)o3)cs2)cc1`, the growth inhibition in assay [1] is 20.5%; in assay [2] (at 50.0 µM unless noted), 31.8%; in assay [3] (at 50.0 µM unless noted), 31.5%; in assay [4] (at 50.0 µM unless noted), 28.7%; in assay [5] (at 50.0 µM unless noted), 44%.
For `COC1=CC(=O)C2CC=CC(CC(=O)O)C2(C)C1=O` (stereo not given) the same measures were -0.95%, -0.35%, -21.9%, 7.3% and 4.5%.
The like results for `C=CC(=O)Nc1ccccc1` were, in that order, 16.4%, 8.25%, -8.35%, -10% and 5.55%.
The like results for `CCCCCCC(=O)OCC(=O)c1ccc(Br)cc1` were, in that order, 2.85%, 15.2%, -115%, 22.2% and 15%.
Turning to `COc1cc2c(cc1OC)C(c1c(-c3c(Cl)cccc3Cl)noc1C)=NCC2`, the growth inhibition in assay [1] is -3.8%; in assay [2] (at 50.0 µM unless noted) it was -11.8%; in assay [3] (at 50.0 µM unless noted), 19.8%; in assay [4] (at 50.0 µM unless noted), 3.2%; in assay [5] (at 50.0 µM unless noted) it was -4.25%.
For `COc1cccc(C(c2ccccc2)C(CC(=O)O)CC(=O)O)c1` (stereo not given) the same measures were 8.8%, -12.8%, 4%, -2.1% and -16.5%.
With `O=c1[nH]c2ccc([N+](=O)[O-])cc2nc1/C(=N/Nc1ccccc1)C(O)c1ccco1` (stereo not given), the growth inhibition in assay [1] was -4.6%; in assay [2] (at 50.0 µM unless noted) it was -12.8%; in assay [3] (at 50.0 µM unless noted), 6%; in assay [4] (at 50.0 µM unless noted), -10.6%; in assay [5] (at 50.0 µM unless noted), 12.9%.
For `COc1ccc(N2C(=O)c3c(c4[nH]c5ccc(OC)cc5c4c4ccc(C(C)(C)C)cc34)C2=O)cc1` the same measures were -8.85%, 4.4%, 7.2%, -2.95% and 26.6%.
The like results for `CC(=O)c1c(C)cc2cc(C)cc(O)c2c1O` were, in that order, 30.9%, 1.4%, 0.6%, 0.4% and 29.9%.
The like results for `O=C1C2(c3ccccc3)CCC1(c1ccccc1)C(c1ccccc1)=C2c1ccccc1` were, in that order, 40.1%, 7.25%, 23.9%, 3.05% and 37.5%.
For the compound `O=C(CCCCl)N1CCCCCC1`, the growth inhibition in assay [1] is -5.25%; in assay [2] (at 50.0 µM unless noted) it was -17.5%; in assay [3] (at 50.0 µM unless noted) it was -37%; in assay [4] (at 50.0 µM unless noted), 15.1%; in assay [5] (at 50.0 µM unless noted), 5.7%.
For `Cc1cccc(C)c1NC(=O)c1c(Cl)c(Cl)c(Cl)c(Cl)c1C(=O)O` the same measures were -25.9%, -15.7%, -20%, 4.55% and -18.2%.
For `Clc1ccc(C2ON=C(c3ccccc3)N2C23CC4CC(CC(C4)C2)C3)cc1Cl` (stereo not given) the same measures were 5.65%, 2.8%, -20%, -7.9% and -1%.
For `CCOc1ccc(C(C)c2cc3c(cc2OCC(=O)O)OCO3)cc1` (stereo not given) the same measures were 0.65%, -8.45%, 25.1%, -6.9% and -11.6%.
Turning to `NCCCOB(OCCCN)OCCCN`, the growth inhibition in assay [1] was 8.3%; in assay [2] (at 50.0 µM unless noted), -17.1%; in assay [3] (at 50.0 µM unless noted) it was -20.2%; in assay [4] (at 50.0 µM unless noted) it was -2.45%; in assay [5] (at 50.0 µM unless noted), -10.2%.
`CCOC(=O)Cc1nc2ccccc2[nH]1`: the growth inhibition was 4.4% in assay [1]; -13.2% in assay [2] (at 50.0 µM unless noted); -103% in assay [3] (at 50.0 µM unless noted); -12.2% in assay [4] (at 50.0 µM unless noted); -3.2% in assay [5] (at 50.0 µM unless noted).
For `COc1cc(CC(=O)C(=O)O)ccc1O` the same measures were 0.85%, 4.35%, -14.7%, 2.2% and -1.95%.
Regarding `Cc1cc(C)c(F)c(C)c1F`, the growth inhibition in assay [1] was -7.95%; in assay [2] (at 50.0 µM unless noted), -5.45%; in assay [3] (at 50.0 µM unless noted) it was -15.8%; in assay [4] (at 50.0 µM unless noted), 5.9%; in assay [5] (at 50.0 µM unless noted) it was -2.3%.
For the compound `O=P(O)(O)OCC1OC(n2cnc3c(=S)nc[nH]c32)C(O)C1O` (stereo not given), the growth inhibition in assay [1] is -17.4%; in assay [2] (at 50.0 µM unless noted), -14.1%; in assay [3] (at 50.0 µM unless noted), 3.9%; in assay [4] (at 50.0 µM unless noted) it was -7.7%; in assay [5] (at 50.0 µM unless noted), -3.55%.
The like results for `CCc1ccc(NS(=O)(=O)c2ccccc2[N+](=O)[O-])cc1` were, in that order, 31.9%, 61.8%, 25.3%, 50.9% and 65.5%.
For `C/C(=N\NC(=S)Nc1nccs1)c1ccccn1` the same measures were 96.7% (active), 97.6% (active), 90.5% (active), 96% (active) and 98.4% (active).
With `COc1ccc(NC(=O)CC/C(CC(=O)c2ccco2)=N/NC(=O)C(N)=O)cc1`, the growth inhibition in assay [6] (at 50.0 µM unless noted) is -10.4%; in assay [2] (at 50.0 µM unless noted), -15.8%; in assay [3] (at 50.0 µM unless noted), -7.15%; in assay [4] (at 50.0 µM unless noted), -14.1%; in assay [5] (at 50.0 µM unless noted) it was -18.1%.
The like results for `CCOC(=O)c1cccc(N)c1C(=O)OCCN(CC)CC` were, in that order, 0.15%, -3.75%, -25.2%, 19.4% and 3.55%.
The like results for `CCC[n+]1nc2ccccc2c(=Nc2ccccc2[N+](=O)[O-])[n-]1` were, in that order, 8.75%, 2.75%, 7.8%, 12.3% and 2.45%.
The like results for `CCCCCCC(/C=N/NC(=O)CCCCCCCCC(=O)N/N=C/C(=C/c1ccccc1)CCCCCC)=C\c1ccccc1` were, in that order, 1.85%, -5.95%, -5.05%, -1.45% and 15.9%.
Take `O=C(Oc1cccc(O)c1)c1ccccc1`: the growth inhibition in assay [6] (at 50.0 µM unless noted) was 11%; in assay [2] (at 50.0 µM unless noted), -9.15%; in assay [3] (at 50.0 µM unless noted), -18.8%; in assay [4] (at 50.0 µM unless noted), 19.9%; in assay [5] (at 50.0 µM unless noted), -6.1%.
On to `O=C(/C=C/c1ccccc1)c1ccccc1`, for which the growth inhibition is 10.3% and -6.35% in assay [6] (at 50.0 µM unless noted); -8.65% and -18.8% in assay [2] (at 50.0 µM unless noted); -41% and -36.2% in assay [3] (at 50.0 µM unless noted); 21.7% and 1.7% in assay [4] (at 50.0 µM unless noted); 14.3% and -22.3% in assay [5] (at 50.0 µM unless noted).
For the compound `CCN1CCCC(C(=O)O)(c2ccccc2)CC1` (stereo not given), the growth inhibition in assay [6] (at 50.0 µM unless noted) is -11.1%; in assay [2] (at 50.0 µM unless noted), -6.2%; in assay [3] (at 50.0 µM unless noted), -39%; in assay [4] (at 50.0 µM unless noted), -1.15%; in assay [5] (at 50.0 µM unless noted), 2%.
For `CCOC(=O)[C@]12C3C=CC(C3)C1C(=O)C1OC12` (stereo not given in full) the same measures were -26.8%, -19.3%, -0.5%, -26.6% and -45.1%.
The like results for `COC(=O)/C(=C(\C)NC(C)=O)c1c(C(=O)OC)[nH]c2ccccc12` were, in that order, -12.5%, -9.15%, 4.15%, -3% and -111%.
The like results for `CN(C)c1ccc(/C=C/C=C2\C=Cc3ccccc32)cc1` were, in that order, -17.9%, -6%, -26.2%, -0.25% and -2.75%.
In the case of `OC1CN(c2ccc(Br)cc2)CC(O)CN(c2ccc(Br)cc2)C1` (stereo not given), the growth inhibition in assay [6] (at 50.0 µM unless noted) is 99.7% (active); in assay [2] (at 50.0 µM unless noted) it was 99.7% (active); in assay [3] (at 50.0 µM unless noted) it was 99.5% (active); in assay [4] (at 50.0 µM unless noted) it was 99.5% (active); in assay [5] (at 50.0 µM unless noted) it was 99.7% (active).
For `[N-]=[N+]=NC1(N=[N+]=[N-])C(=O)Nc2ccccc2C1=O` (stereo not given), the growth inhibition in assay [6] (at 50.0 µM unless noted) was 14.8%; in assay [2] (at 50.0 µM unless noted), 2.55%; in assay [3] (at 50.0 µM unless noted), 3.65%; in assay [4] (at 50.0 µM unless noted), -10.2%; in assay [5] (at 50.0 µM unless noted) it was 12.6%.
As for `CC1(C)OC(=O)N=C1c1ccccc1Cl`, the growth inhibition is -18.4% in assay [6] (at 50.0 µM unless noted); -11.3% in assay [2] (at 50.0 µM unless noted); -11.4% in assay [3] (at 50.0 µM unless noted); -15.6% in assay [4] (at 50.0 µM unless noted); 7.65% in assay [5] (at 50.0 µM unless noted).
For `NNC(=S)N/N=C/c1ccc([N+](=O)[O-])s1` the same measures were -2.4%, 24.1%, -47.4%, -19.8% and 6.35%.
On to `N#CC(c1ccccc1)c1cccc2ccccc12` (stereo not given), for which the growth inhibition was 3% in assay [6] (setting [7]); 35% in assay [6] (setting [8]); 1% in assay [2] (setting [7]); 74% (active) in assay [2] (setting [8]); -4% in assay [3] (setting [7]); -4% in assay [3] (setting [8]). The growth inhibition in assay [4] (setting [7]) is 7%; in assay [4] (setting [8]), 59%; in assay [5] (setting [7]) it was -25%; in assay [5] (setting [8]), 56%.
On to `O=c1c2cc(Cl)ccc2c2ccc(Cl)cc2c(=O)n1-c1ccc2c(c1)Cc1ccccc1-2`, for which the growth inhibition in assay [6] (at 50.0 µM unless noted) was -0.2%; in assay [2] (at 50.0 µM unless noted), -1.7%; in assay [3] (at 50.0 µM unless noted) it was -10.6%; in assay [4] (at 50.0 µM unless noted), 8.8%; in assay [5] (at 50.0 µM unless noted) it was -3.4%.
